Compound activity as filed in PubChem.
Compounds with a hit are over-represented: about 3.1% of the library has one in this group of screens.
DENV2 CPE: DENV2-induced cell death inhibition; CPE inhibition, % at 9.99 µM; AID 651640; 350,000 compounds, 1.7% hits; DENV2-infected cells, cytopathic effect rescue, plate reader; in the data active = CPE inhibition above about 20%, passing the limit was not always enough; tested in BHK-21 cells
RAD52 anneal inh: blocks human RAD52 DNA annealing | P43351 | recombinant RAD52 DNA annealing, FRET fluorescence | inhibition, % at 18.7 µM | 360,000 compounds, 0.46% hits | AID 651710;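 active = every replicate showing at least 50% inhibition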
dFosB activator: enhances mouse delta FosB homodimer DNA binding | P13346 | purified delta FosB, TAMRA-CDK5 oligo fluorescence polarization; percent of positive-control signal above neutral wells | activation, % at 25 µM | 340,000 compounds, 0.99% hits | AID 493131;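 active = mean activation above about 17%, with every replicate also reaching it, limit read from the data, passing the limit was not always enough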
RAD54 inh: blocks human RAD54 Holliday junction branch migration; FAM/BHQ fluorescence; 360,000 compounds, 0.14% hits; AID 602329; Q92698; inhibition, % at 10.4 µM;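 active = mean normalized replicate activity at least 40 and at least half of replicates scoring 40 or more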;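 also: inhibitors cause a drop in the FAM fluorescence signal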
GSIS activator: GLuc luminescence reporter in INS-1E cells, primary screen for activators of glucose-dependent secretion of insulin | activation, % at 16.6 µM | AID 743287 | INS-1E GLuc reporter insulin secretion, 2-3 h | 370,000 compounds, 0.61% hits;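 active = lowest replicate activation of at least 40%, so every replicate reaches that level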
AF4-AF9 inh: MLL-AF4/AF9 protein interaction inhibition; inhibition, % at 10 µM; AID 651704; P42568; 350,000 compounds, 0.47% hits; AlphaScreen, biotin-AF4 peptide binding to FLAG-AF9;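 active = every replicate reaching a set inhibition limit, whatever the replicate mean, cut at about 25% in these data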
Target sequence (P42568 whole entry, looked up): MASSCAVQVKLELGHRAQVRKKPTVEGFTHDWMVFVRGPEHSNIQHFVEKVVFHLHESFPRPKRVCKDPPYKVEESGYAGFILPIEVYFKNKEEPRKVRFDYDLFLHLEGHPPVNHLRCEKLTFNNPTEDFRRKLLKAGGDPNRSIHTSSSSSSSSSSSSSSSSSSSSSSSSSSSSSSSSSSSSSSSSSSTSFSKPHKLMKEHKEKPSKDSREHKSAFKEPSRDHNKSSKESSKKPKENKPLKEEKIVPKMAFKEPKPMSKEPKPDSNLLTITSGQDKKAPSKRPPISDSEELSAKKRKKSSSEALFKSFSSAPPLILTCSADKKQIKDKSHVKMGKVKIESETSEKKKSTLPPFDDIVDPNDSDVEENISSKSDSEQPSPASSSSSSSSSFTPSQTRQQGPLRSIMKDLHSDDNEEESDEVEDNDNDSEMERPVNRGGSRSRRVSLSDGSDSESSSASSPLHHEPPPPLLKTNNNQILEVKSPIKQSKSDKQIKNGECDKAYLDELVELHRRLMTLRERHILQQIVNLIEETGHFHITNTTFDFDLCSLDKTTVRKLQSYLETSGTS
Large screens that a line does not name were inactive; ! = not confirmed by another sample.

COCC(=O)Nc1ccc2c(c1)OC[C@@H](C)N(C(=O)COC)C[C@@H](C)[C@H](OC)CN(C)C2=O	DENV2 CPE 52.6 (no result: dFosB activator)
O=[N+]([O-])c1ccc(C=NN2CCCCCC2)cc1	DENV2 CPE inconclusive, AF4-AF9 inh 35 (no result: RAD54 inh, GSIS activator)
C[C@H](CO)N1C[C@H](C)[C@H](CN(C)Cc2ccc(C(F)(F)F)cc2)Oc2ccc(NC(=O)Nc3ccc4c(c3)OCO4)cc2C1=O	none (no result: dFosB activator)
CCn1c(=O)c2c(nc3n2CCCN3CCc2ccccc2)n(C)c1=O	none (no result: DENV2 CPE, RAD52 anneal inh, GSIS activator, AF4-AF9 inh)
COc1ccccc1-c1ccc2c(c1)O[C@@H](CN(C)S(=O)(=O)c1ccc(F)cc1)[C@@H](C)CN([C@@H](C)CO)S2(=O)=O	none (no result: dFosB activator)
C[C@H](NC(=O)[C@@H]1[C@@H](CO)[C@@H]2Cn3c(cccc3=O)[C@@H]2N1Cc1ccncc1)c1ccccc1	none (no result: dFosB activator)
Cc1ccc(S(=O)(=O)N(C)C[C@H]2Oc3c(NS(=O)(=O)c4ccc(Cl)cc4)cccc3C(=O)N([C@@H](C)CO)C[C@H]2C)cc1	DENV2 CPE 74.4 (no result: dFosB activator)
CCNc1nc(NC(C)C)nc(N(C)C#N)n1	GSIS activator 58
O=C(NCc1nc2ccccc2[nH]1)C1=C[C@@H](c2csc3ccccc23)C[C@@H](OCCCCO)O1	none
CCOC(=O)/C=C/c1cc(F)ccc1O	DENV2 CPE 21 (no result: dFosB activator, RAD54 inh, AF4-AF9 inh)
CN1C(=O)c2cc(NC(=O)c3cccs3)ccc2OC[C@H]2O[C@H](CC(=O)NCCN3CCCCC3)CC[C@@H]21	none (no result: dFosB activator)
Cc1ccccc1OCC(=O)Nc1ccccc1C(=O)NC1CC1	none
CCCNC(=O)Nc1ccc2c(c1)C(=O)N(C)[C@H]1CC[C@H](CC(=O)NCC3CCCCC3)O[C@H]1CO2	none (no result: dFosB activator)
Cc1c(CN2CCC(CO)(CCOc3ccccc3)CC2)[nH]c2c(Cl)cccc12	dFosB activator 21 (no result: RAD54 inh)
O=C(Nc1ncc(Cc2ccc(C(F)(F)F)cc2)s1)c1ccc(-c2cccc([N+](=O)[O-])c2)o1	none (no result: DENV2 CPE, RAD52 anneal inh, RAD54 inh, AF4-AF9 inh)
Cc1cc(=O)[nH]c(SCC(=O)c2ccccc2)c1C#N	GSIS activator 42.5 (no result: DENV2 CPE, RAD52 anneal inh, AF4-AF9 inh)
CNC[C@H]1Oc2c(NC(=O)C3CCOCC3)cccc2C(=O)N([C@@H](C)CO)C[C@@H]1C	none (no result: dFosB activator)
C[C@@H]1CN([C@@H](C)CO)C(=O)Cc2cc(NC(=O)C3CCCCC3)ccc2O[C@H]1CN(C)C(=O)Nc1ccc(C(F)(F)F)cc1	none (no result: dFosB activator)
COC(=O)C(=O)C1CCc2c(Cl)cc(OC)c(OC)c2C1=O (stereo not drawn)	DENV2 CPE 65 (no result: RAD54 inh, GSIS activator)
Cc1ccc(S(=O)(=O)N(C)C[C@@H]2Oc3ccc(NS(=O)(=O)c4ccc(F)cc4)cc3C(=O)N([C@H](C)CO)C[C@H]2C)cc1	none (no result: RAD52 anneal inh, dFosB activator, AF4-AF9 inh)
CC(C)CC#Cc1ccc([C@H]2[C@@H](CO)N3CCCCN(C(=O)c4ccc5c(c4)OCO5)C[C@@H]23)cc1	DENV2 CPE 23.7 (no result: dFosB activator)
F[B-](F)(F)COCc1ccccc1C#Cc1ccccc1	GSIS activator 98 (no result: dFosB activator, RAD54 inh)
N#C[C@@H]1[C@@H](c2ccccc2C2=CCCCC2)[C@@H](CO)N1S(=O)(=O)c1ccccc1	DENV2 CPE 21 (no result: dFosB activator, RAD54 inh)
c1ccc2c3c([nH]c2c1)CCNC3	AF4-AF9 inh 25.3
C[C@H]1CCCCO[C@@H](CN(C)C(=O)c2ccccc2)[C@@H](C)CN([C@@H](C)CO)C(=O)c2cc(NC(=O)CCC(F)(F)F)ccc2O1	none (no result: dFosB activator)
NS(=O)(=O)c1ccc(NC(=O)COc2ncnc3c2cnn3-c2ccccc2)cc1	dFosB activator 21
COc1ccc2cc1Oc1ccc(cc1)CC1c3c(cc(OC)c4c3Oc3cc5c(cc3O4)CCNC5C2)CCN1C (stereo not drawn)	RAD54 inh 90.9 (no result: DENV2 CPE, RAD52 anneal inh, GSIS activator, AF4-AF9 inh)
O=C(Nc1ccc2oc(=O)ccc2c1)c1ccc(-c2cccc([N+](=O)[O-])c2)o1	DENV2 CPE 27 (no result: dFosB activator)
COc1ccc(-c2ccc(SCc3cccnc3)nn2)cc1OC	GSIS activator 47 (no result: RAD54 inh)
O=C([C@H]1[C@H](CO)[C@H]2Cn3c(ccc(C4=CCCC4)c3=O)[C@@H]1N2)N1CCCCC1	none (no result: dFosB activator)
O=C(N[C@@H]1C=C[C@@H](CC(=O)N2CCCCC2)O[C@H]1CO)c1cccc(F)c1	none (no result: dFosB activator)
COc1ccc(S(=O)(=O)N(C)C[C@H]2Oc3ccc(NC(=O)Cc4cn(C)c5ccccc45)cc3C(=O)N([C@H](C)CO)C[C@H]2C)cc1	none (no result: dFosB activator)
C[C@@H]1CN([C@@H](C)CO)C(=O)Cc2cc(NC(=O)Nc3ccc(F)cc3)ccc2O[C@@H]1CN(C)C(=O)Nc1ccc2c(c1)OCO2	none (no result: dFosB activator)
Cc1nc(NC(=O)c2ccccc2)sc1Cc1ccc2c(c1)OCO2	none
CO[C@H]1CN(C)C(=O)c2cc(NC(=O)Nc3ccccc3)ccc2OC[C@H](C)N(C(=O)Nc2c(C)noc2C)C[C@H]1C	none (no result: dFosB activator)
COCC#Cc1cnc2c(c1)C(=O)N([C@H](C)CO)C[C@@H](C)[C@@H](CN(C)C(=O)Nc1cc(F)ccc1F)O2	none (no result: dFosB activator)
C[C@@H]1CN([C@@H](C)CO)C(=O)c2cc(NS(=O)(=O)c3cccs3)ccc2O[C@@H](C)CCCCO[C@@H]1CN(C)C(=O)CCCN(C)C	DENV2 CPE 46 (no result: dFosB activator)
C[C@@H]1CN([C@H](C)CO)C(=O)c2cccc(NC(=O)c3ccncc3)c2O[C@H]1CN(C)C(=O)Nc1ccc2c(c1)OCO2	none (no result: dFosB activator)
COc1cccc(Cn2nnc(C(=O)Nc3ccc(C)cc3)c2N)c1	dFosB activator 16
CN1[C@@H]2c3ccc(/C=C/c4ccccc4)c(=O)n3C[C@H]1[C@H](CO)[C@H]2C(=O)NC1CCCCC1	none (no result: dFosB activator, RAD54 inh)
C[C@H](CO)N1C[C@H](C)[C@@H](CN(C)C(=O)CCCN(C)C)OCCCC[C@H](C)Oc2ccc(NS(=O)(=O)c3ccc(F)cc3)cc2C1=O	none (no result: dFosB activator)
CC(C)n1c(O)c(N=NC(=O)c2ccccc2NS(=O)(=O)c2cccs2)c2ccccc21	dFosB activator 30 (no result: DENV2 CPE, RAD52 anneal inh, RAD54 inh, AF4-AF9 inh)
COc1cccc(NC(=O)C[C@@H]2CC[C@H]3[C@H](COc4ccc(NC(=O)c5ccccc5F)cc4C(=O)N3C)O2)c1	none (no result: dFosB activator)
COc1cccc(NC(=O)N2[C@@H]3CNC[C@H]2C3c2ccc(/C=C/c3ccccc3)cc2)c1 (stereo partly drawn)	DENV2 CPE 89!, RAD52 anneal inh 54! (no result: dFosB activator, RAD54 inh)
CCS(=O)(=O)NCC[C@H]1CC[C@H](NC(=O)C2CCC2)[C@H](CO)O1	none (no result: dFosB activator)
O=C(CCN1CCCCC1)NCC[C@@H]1CC[C@H](NC(=O)C2CCC2)[C@@H](CO)O1	DENV2 CPE 46 (no result: dFosB activator)
CCCCOc1ccc(C2(C)NC(=O)NC2=O)cc1 (stereo not drawn)	none
COc1ccc(CN(C)C[C@H]2OCCCC[C@H](C)Oc3ccc(NS(=O)(=O)c4cccs4)cc3C(=O)N([C@H](C)CO)C[C@H]2C)cc1	DENV2 CPE 52 (no result: dFosB activator)
O=C(O)CNc1nc(-c2ccccc2)c2cc([N+](=O)[O-])ccc2n1	GSIS activator 61 (no result: DENV2 CPE, RAD52 anneal inh, AF4-AF9 inh)
